Reference: paper PMC4336329 (PLoS ONE, 2015)
The whole screen tested about 310,000 compounds, of which about 14,000 (4.5%) showed an effect of 50% or more. The effect is printed as a negative number. The full list was thinned out, with strong results kept by preference. Where a SMILES comes first, the peptide text is derived from it. [ ]: non-standard residue; d: D form. The star is where a group is joined. ξ: configuration not given here. Cbz = O=C(OCc1ccccc1)*; ξV = CC(C)C(N)C(=O)O

molecular target: human ether-à-go-go-related gene (hERG) potassium channel (human, UniProt Q12809); test: primary screen, population patch clamp on CHO cells stably expressing hERG; higher = less effect of the substance
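Note: peak tail current of the secondary pulse compared with the same well before compound.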

Sequence of human ether-à-go-go-related gene (hERG) potassium channel (Q12809 whole entry, looked up): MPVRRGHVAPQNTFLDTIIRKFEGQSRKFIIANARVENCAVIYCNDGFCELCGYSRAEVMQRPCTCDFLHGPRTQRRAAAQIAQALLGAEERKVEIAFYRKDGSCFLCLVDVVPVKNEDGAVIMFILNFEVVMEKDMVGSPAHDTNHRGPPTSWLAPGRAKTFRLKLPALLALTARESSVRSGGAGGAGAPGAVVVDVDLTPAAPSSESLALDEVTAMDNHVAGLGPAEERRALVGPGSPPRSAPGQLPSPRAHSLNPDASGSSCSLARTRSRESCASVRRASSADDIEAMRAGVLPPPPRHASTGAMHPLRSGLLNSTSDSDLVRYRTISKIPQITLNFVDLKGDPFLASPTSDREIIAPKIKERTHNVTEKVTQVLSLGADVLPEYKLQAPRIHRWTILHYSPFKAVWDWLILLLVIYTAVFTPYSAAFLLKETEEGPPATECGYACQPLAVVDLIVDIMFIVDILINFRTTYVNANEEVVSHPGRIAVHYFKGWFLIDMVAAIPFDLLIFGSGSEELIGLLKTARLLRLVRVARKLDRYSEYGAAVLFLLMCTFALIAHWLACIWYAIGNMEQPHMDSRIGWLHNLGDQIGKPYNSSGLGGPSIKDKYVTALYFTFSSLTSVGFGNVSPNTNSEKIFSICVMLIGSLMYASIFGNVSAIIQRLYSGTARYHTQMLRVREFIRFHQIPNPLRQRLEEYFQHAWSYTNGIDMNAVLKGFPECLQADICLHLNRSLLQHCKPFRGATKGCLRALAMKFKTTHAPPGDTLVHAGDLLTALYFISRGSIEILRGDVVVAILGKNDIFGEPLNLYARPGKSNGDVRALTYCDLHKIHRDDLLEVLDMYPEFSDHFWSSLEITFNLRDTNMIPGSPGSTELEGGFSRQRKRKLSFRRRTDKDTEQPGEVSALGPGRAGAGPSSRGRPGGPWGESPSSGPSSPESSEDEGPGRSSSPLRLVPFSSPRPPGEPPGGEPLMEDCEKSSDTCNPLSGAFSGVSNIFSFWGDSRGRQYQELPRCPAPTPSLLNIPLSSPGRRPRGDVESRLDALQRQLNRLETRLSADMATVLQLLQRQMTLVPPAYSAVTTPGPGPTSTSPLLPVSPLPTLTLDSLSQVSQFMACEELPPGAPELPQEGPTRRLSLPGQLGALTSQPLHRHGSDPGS

Structure (SMILES)	hERG current change (%, negative = inhibition) at 10uM
CN(CC(=O)Nc1c(Cl)cccc1Cl)C(=O)CC1OC(=O)c2ccccc21 (stereo not shown)	-2.8%
O=C(CN(Cc1ccco1)C(=O)c1cc(=O)[nH]c2ccccc12)Nc1ccccc1Br	-53.5%
CC1CCN(S(=O)(=O)c2ccc(Oc3ccc([N+](=O)[O-])cc3)cc2)CC1	-21.7%
CCCCCOc1ccc(CSc2ncn[nH]2)cc1	-17.4%
Cc1ccc(CN(C)C(=O)c2ccc3c(c2)NC(=O)CS3)o1	-17.2%
Cc1ccc(NC(=O)c2ccc3c(c2)OCO3)cc1S(=O)(=O)N1CCOCC1	-20.3%
COC(=O)c1ccc(-c2c(-c3ccccc3)ncc3cc(F)ccc23)cc1	7.97%
CCCNC(=O)c1ccc(N2CCC3(CC2)CC(c2cccc(Br)c2)=NO3)c(NC(=O)c2c(Cl)cccc2Cl)c1	5.92%
O=C(CSc1nnc(COc2ccccc2)n1-c1ccccc1)c1ccccc1	11.2%
O=C1CN(C(=O)c2ccc(Cl)c(S(=O)(=O)N3CCc4ccccc43)c2)c2ccccc2N1	-21%
O=C(COc1ccc(Cl)cc1)Nc1ccccc1Cl	3.26%
C[N+](C)(CC#Cc1ccccc1)CC(=O)c1ccc(Cl)cc1	-28.3%
c1cncc(-c2noc(C34CC5CC(CC(C5)C3)C4)n2)c1	-0.918%
Cc1ccc(NC(=O)C2(C)Cc3ccccc3C(=O)O2)cc1 (stereo not shown)	-5.03%
COc1ccccc1NC(=O)CN1CCC(c2nc3ccc(C)cc3[nH]2)CC1	-57.7%
O=C1CCCN1CCCNS(=O)(=O)c1cccc(F)c1	25.9%
CC(C)CCNC(=O)CN1N=C(c2ccc(Cl)cc2)CCC1=O	-15.8%
COc1ccccc1CNC(=O)CS(=O)Cc1nc(-c2ccc(OC)c(OC)c2)oc1C (stereo not shown)	-6.47%
CCN1CCN(C/C(C)=C/c2ccccc2)CC1	4.72%
CN(C)CCN(C(=O)/C=C/c1cccs1)c1nc2c(F)cc(F)cc2s1.Cl	-47.8%
CCOC(=O)N1CCC(N2Cc3cccc(C(=O)NCc4ccccn4)c3C2=O)CC1	-34.5%
Cc1ccc(NC(=O)CSc2nc3ccccc3c(=O)n2CCCC(=O)NCC2CCCO2)cc1 (stereo not shown)	-0.641%
CCCCc1ncc(CN2CCC(CC3CCCCO3)(C(=O)OCC)CC2)[nH]1 (stereo not shown)	-45%
CCc1cc(C(=O)OC)c(NC(=O)CN2CCN(C(=O)c3ccco3)CC2)s1	-51.6%

Structure (SMILES)	hERG current change (%, negative = inhibition) at 10uM
Cc1ccccc1CC(=O)N1CCCC(CNC(=O)c2ccc(F)cc2)C1 (stereo not shown)	-2%
Oc1ccc(O)c(/C(=N/Nc2ccccc2)c2ccccc2)c1	11%
Fc1cccc(CN2CCN(c3nc4nonc4nc3NC3CC3)CC2)c1	-10.3%
Clc1ccc(SCc2cn3ccccc3n2)cc1	-18.1%
c1ccc(Oc2cccc(OCCCCN3CCCC3)c2)cc1	-78.3%
COc1ccc(OCC(=O)Nc2ccc(N3CCN(C(=O)c4ccccc4)CC3)c(Cl)c2)cc1	-19.4%
COc1ccc(S(=O)(=O)Nc2ccc(S(=O)(=O)Nc3nccs3)cc2)cc1	19.9%
COc1ccc(S(=O)(=O)Cc2ccc(C(=O)N3CCN(c4cccc(C)c4C)CC3)o2)cc1	-30.6%
O=[N+]([O-])c1ccc(-c2cnc(NO)nc2)cc1	-28%
COc1ccc(S(=O)(=O)N2CCC(C(=O)N3CCN(C)CC3)CC2)cc1OC	17.3%
Cc1ccc(S(=O)(=O)N(C)C)cc1NC(=O)COC(=O)Cc1ccc(Br)cc1	-56.7%
COCCCNC(=O)CNC(=S)N(Cc1ccccc1F)C1CCCCC1	4.18%
CCN(CC)CCN(C(=O)c1ccc2c(c1)OCCO2)c1nc2c(Cl)cccc2s1.Cl	-54.7%
CCOC(=O)C1CCCN(Cc2ccc(-c3ccccc3)cc2)C1 (stereo not shown)	-10.5%
CC1(C)Cc2c(sc3nc(-c4cccs4)n(N)c(=O)c23)CO1	-22.5%
CCn1cc(C(=O)NCc2ccc3c(c2)OCO3)c(=O)c2cc(F)c(N3CCN(C(=O)c4ccco4)CC3)cc21	-1.93%
O=C(Nc1ccc(N2CCN(C(=O)c3ccco3)CC2)c(Cl)c1)c1cccnc1	-16.8%
COc1cc(S(=O)(=O)NCc2ccncc2)c(OC)cc1Cl	6.57%
CCOc1ccc(Cn2nnc(C(=O)NCc3ccccc3)c2N)cc1	11.6%
N#Cc1ccc(CSc2nnc(-c3cccnc3)n2-c2ccccc2)cc1	-71.2%
CCc1ccc(N(CC(=O)Nc2ccccc2C(=O)N2CCCC2)S(C)(=O)=O)cc1	-10.6%
CCOc1ccc(NC(=O)CN(C)C(=O)c2cc(-c3ccc(OC)cc3)nc3ccccc23)cc1OCC	-2.15%
O=C(c1ccc(Cl)c(S(=O)(=O)N2CCCCCC2)c1)N1CCCC1	-38.9%
O=c1[nH]c(=S)n(Cc2ccc(F)cc2)c(O)c1C=NCCCn1ccnc1	-60.3%

Structure (SMILES)	hERG current change (%, negative = inhibition) at 10uM
Cc1cc(C(=O)N2CC=C(c3ccccc3)CC2)c2ccccc2n1	-52.9%
CCOC(=O)c1[nH]c2ccc(OC)cc2c1NC(=O)CCN1CCCC(C)C1 (stereo not shown)	-36.9%
CCN(CC)S(=O)(=O)c1ccc(NC(=O)c2cc(C(=O)OC)cc([N+](=O)[O-])c2)cc1	10.3%
Cc1cc(C)cc(NC(=O)N2CCCC2C(=O)Nc2ccc(-n3cnnn3)cc2)c1 (stereo not shown)	-54.1%
O=C(CN1CCC(Cc2ccccc2)CC1)N1CCc2ccccc2C1	-69.3%
CCOC(=O)c1c(CN2CCN(Cc3ccccc3)CC2)n(C)c2cc(Br)c(OC)cc12	7.08%
Cc1ccccc1NC(=O)/C(C#N)=C\c1cccnc1	-16.3%
CCOc1ccc(-c2cc(C(=O)N/N=C/c3ccc(O)cc3)c3ccccc3n2)cc1	4.93%
O=C(Nc1ccc(OCC(=O)N2CCOCC2)cc1)Nc1cccc(Cl)c1	-7.18%
Cc1c(C(=O)Nc2ccc3oc(-c4cccnc4)nc3c2)oc2ccccc12	-16.8%
CCOC(=O)N1CCN(C(=O)/C(=C\c2cccs2)NC(=O)c2cccs2)CC1	-71.8%
COc1ccc(N2CCN(C(=O)c3cccc(Br)c3)CC2)c([N+](=O)[O-])c1	-87.1%
CCn1cc(CCC(=O)NCc2cccc(OC)c2OC)c2ccccc21	8.51%
CC(C)N(C)C(=O)c1ccc(OC2CCN(CCc3ccccc3)CC2)cc1	-40.8%
CC1CCCCC12NC(=O)N(Cn1nnc3ccccc3c1=O)C2=O (stereo not shown)	-17.2%
O=C(NCc1ccccc1)c1ccc[n+]([O-])c1	30.8%
CN(Cc1ccccc1)C1CCN(Cc2ccccc2[N+](=O)[O-])CC1.O=C(O)C(=O)O	-59.6%
CCN1CCN(c2ccccc2NC(=O)C(C)Oc2ccc(C(C)=O)cc2)CC1 (stereo not shown)	-51.6%
N#CC(C(=O)NC1CC1)c1nc2ccccc2nc1N1CCN(C/C=C/c2ccccc2)CC1 (stereo not shown)	-58.9%
Nc1nc(Cl)cc(-c2ccccc2)n1	-4.54%
CCCc1nn2c(=O)cc(CSCC(=O)Nc3ccc(F)cc3)nc2s1	-1.51%
COc1ccccc1NS(=O)(=O)c1cccc(C(=O)NN=C2CCCC2)c1	0.33%
CCCC(=O)Nc1cc(C(=O)N2CCC3(CC2)OCCO3)ccc1S(=O)(=O)c1ccc(C)cc1	-14%
COc1ccc(N2CCC(CNC(=O)Nc3ccc(Cl)cc3)C2)cc1 (stereo not shown)	11.5%

Structure (SMILES)	hERG current change (%, negative = inhibition) at 10uM
Cc1cccc(NC(=S)NCCC(c2ccccc2)c2ccccc2)c1	12%
Cc1ccc(-n2c(SCC(=O)N3CCCCC3)nc(O)cc2=O)cc1	16.1%
COC(=O)CNC(=O)C(NC(=O)OCc1ccccc1)C(C)C (stereo not shown) (Cbz-[ξV]-Gly-OMe)	16.1%
CCOC(=O)C1CCN(C(=S)NC2CCCC2)CC1	0.997%
CCCCCCCCCCOC(=O)Cn1c(COc2ccccc2)[n+](C)c2ccccc21.[Cl-]	-76.1%
O=C(CNCc1ccccn1)Nc1cc(C(F)(F)F)ccc1N1CCOCC1.O=C(O)C(=O)O	-57.5%
CCc1ccc(NC(=O)CSc2nc3ccccc3c(=O)n2CCN2CCOCC2)cc1	-67.6%
Cc1cc(C)nc(SC(C)CNS(=O)(=O)c2ccccc2)n1 (stereo not shown)	0.485%
COc1ccc(CCNC(=O)c2c(O)c3ccccc3n(C)c2=O)cc1	-12.1%
Cc1ccc(OCC(=O)N2CCN(S(=O)(=O)c3ccccc3)CC2)c([N+](=O)[O-])n1	-45.8%
CCOC(=O)N1CCC(NC(=O)CN(c2ccc(C(C)C)cc2)S(=O)(=O)c2c(C)nn(C)c2C)CC1	-10.3%
FC(F)Oc1ccc(NC(=S)NCc2cccnc2)cc1	-2.69%
CCCC(O)(c1ccc(OC)cc1)C(CN(C)C)c1ccccc1 (stereo not shown)	-4.69%
Cc1cc(C)c2nc(-c3cccnc3)cc(C(=O)NC(C)c3cnn(C)c3C)c2c1 (stereo not shown)	-30.6%
C=CCc1ccc(OCC(O)COCC)c(OC)c1 (stereo not shown)	-3.56%
Clc1ccc(C(Cn2ccnc2)OCc2c(Cl)cccc2Cl)c(Cl)c1 (stereo not shown)	-32%
O=C(c1cc(COc2ccc(F)cc2Cl)on1)N1CCC(OCc2cccnc2)CC1	-75.8%
CCOC(=O)C1(CCOC)CCN(Cc2cccc(OCc3ccccc3)c2)CC1	-42.4%
CCCCN(C)CCN1C(=O)C2C(C(=O)Nc3ccc(OC)cc3)C3C=CC2(O3)C1C(=O)NC1CCCCC1 (stereo not shown)	-8.93%
O=C(COc1ccc(Cl)cc1)N1CCN(c2ncccn2)CC1	-9.42%
CC(=O)Nc1ccc(S(=O)(=O)NCCC(=O)Nc2ccc(C)c(F)c2)cc1	-0.433%
CCc1noc(C)c1C(=O)OCC(=O)N(CC)c1c(N)n(Cc2ccccc2)c(=O)[nH]c1=O	10.9%
